# In paper PMC4336329 (PLoS ONE, 2015):
# The whole screen tested about 310,000 compounds, of which about 14,000 (4.5%) showed an effect of 50% or more. The effect is printed as a negative number. What follows is part of a selection rich in strong results, with near analogues and random picks from the rest.
# Biological target: human ether-à-go-go-related gene (hERG) potassium channel (human, UniProt Q12809)
# Assay: primary screen, population patch clamp on CHO cells stably expressing hERG; higher = less effect of the substance
# 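Further: peak tail current of the secondary pulse compared with the same well before compound.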
# human ether-à-go-go-related gene (hERG) potassium channel, sequence (Q12809 whole entry, looked up): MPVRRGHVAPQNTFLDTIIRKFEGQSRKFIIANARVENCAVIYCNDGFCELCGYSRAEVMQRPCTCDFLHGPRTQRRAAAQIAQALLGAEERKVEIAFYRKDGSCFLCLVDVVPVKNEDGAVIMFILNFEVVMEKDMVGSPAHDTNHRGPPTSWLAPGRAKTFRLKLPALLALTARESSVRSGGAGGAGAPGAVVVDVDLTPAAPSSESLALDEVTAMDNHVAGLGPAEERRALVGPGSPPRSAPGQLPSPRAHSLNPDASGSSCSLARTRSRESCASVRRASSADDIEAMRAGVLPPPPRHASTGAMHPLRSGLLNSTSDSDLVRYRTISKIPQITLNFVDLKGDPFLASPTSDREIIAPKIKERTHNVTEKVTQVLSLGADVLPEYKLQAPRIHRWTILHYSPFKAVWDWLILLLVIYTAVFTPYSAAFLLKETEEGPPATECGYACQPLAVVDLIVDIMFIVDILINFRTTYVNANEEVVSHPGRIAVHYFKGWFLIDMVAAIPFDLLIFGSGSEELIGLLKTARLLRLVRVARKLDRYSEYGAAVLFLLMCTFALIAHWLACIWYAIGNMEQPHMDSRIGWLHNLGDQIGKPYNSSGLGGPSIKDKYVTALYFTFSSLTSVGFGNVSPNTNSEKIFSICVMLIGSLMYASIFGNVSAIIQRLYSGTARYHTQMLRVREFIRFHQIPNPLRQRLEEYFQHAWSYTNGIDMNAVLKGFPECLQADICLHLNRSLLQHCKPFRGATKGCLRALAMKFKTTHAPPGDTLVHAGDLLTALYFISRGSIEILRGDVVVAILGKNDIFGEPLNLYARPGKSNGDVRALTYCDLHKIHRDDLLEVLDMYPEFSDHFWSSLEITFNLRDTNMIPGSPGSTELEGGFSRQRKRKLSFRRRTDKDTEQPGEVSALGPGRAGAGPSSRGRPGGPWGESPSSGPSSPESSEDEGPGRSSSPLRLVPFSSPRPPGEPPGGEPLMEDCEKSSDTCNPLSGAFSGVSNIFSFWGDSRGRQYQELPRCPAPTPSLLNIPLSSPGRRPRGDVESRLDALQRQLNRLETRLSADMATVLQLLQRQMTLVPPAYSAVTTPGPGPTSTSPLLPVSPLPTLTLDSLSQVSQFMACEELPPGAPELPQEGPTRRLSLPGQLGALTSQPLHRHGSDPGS
row,Compound,"hERG current change (%, negative = inhibition) at 10uM"
1,O=C(NNC(=O)c1csc(N2CCOCC2)n1)c1ccc(=O)[nH]c1,6.26%
2,COc1ccc(-c2nn(-c3ccccc3)cc2CO)cc1,4.56%
3,COC(=O)c1cccc(NC(=S)Nc2ccccc2Cl)c1,-3.48%
4,CC(C)C1N=C2c3ccccc3N=C(SCc3cc(=O)n4cc(Cl)ccc4n3)N2C1=O (centres unmarked),-67%
5,Cc1nc2ccccn2c1C(=O)NNC(=O)Nc1cccc(C(F)(F)F)c1,-11%
6,Cc1ccccc1OCC(=O)NNC(=O)c1cc(S(=O)(=O)N(C)C)ccc1N1CCCC1,0.0569%
7,O=C(Oc1ccc(Br)cc1)c1cccnc1,4.3%
8,O=C(C1CCCCC1)N1CC(=O)N2CCc3ccccc3C2C1 (centres unmarked),10.2%
9,O=C(CCCCCNC(=O)c1ccccc1)N/N=C/c1ccccc1,-9.98%
10,O=c1cc(N2CCCCC2)c(-c2ccccc2)nn1Cc1ccc(Cl)cc1,-1.99%
11,COc1cc(-c2c(-c3cc(OC)c(OC)c(OC)c3)noc2C)ccc1F,13.6%
12,CCOC(=O)C1CCCN(C(c2ccccn2)c2c(C)[nH]c3ccccc23)C1 (centres unmarked),-54.3%
13,Cc1ccc(/C(O)=C2/C(=O)C(=O)N(Cc3ccco3)C2c2cccs2)cc1 (centres unmarked),-8.53%
14,O=C(Nc1ccc(Cl)cc1)c1cccnc1N1CCCCC1,-13.3%
15,CCc1c(C)nc(N)n2c(SCC(=O)Nc3ccccc3)nnc12,12.5%
16,CC(Cc1ccccc1)NC(=O)Cc1ccc([N+](=O)[O-])cc1 (centres unmarked),-17.8%
17,COC(=O)c1[nH]c2ccc(C)cc2c1NC(=O)CN1CCN(C(=O)c2ccccc2)CC1.Cl,-52.1%
18,O=C(O)CCCC(=O)N1CCN(c2nc(-c3ccccc3)c3ccccc3n2)CC1,1.86%
19,CCC(=O)N1CCc2cc(Br)cc(S(=O)(=O)CCC(=O)NCCc3ccccc3)c21,3.68%
20,O=C(COC(=O)c1ccccc1[N+](=O)[O-])NNC(=O)c1cccs1,-15.7%
21,CC(C)CCNC(=O)C1CCCN(S(=O)(=O)c2ccc(F)cc2)C1 (centres unmarked),6.85%
22,Cc1cccc(C)c1NC(=O)C(NC=O)c1ccccc1Cl (centres unmarked),0.855%

row,Compound,"hERG current change (%, negative = inhibition) at 10uM"
1,CC(C)(C)c1ccc(C(=O)NCCCN2CCN(CCCNC(=O)c3ccc(C(C)(C)C)cc3)CC2)cc1,-63.6%
2,CSc1cccc(CN2CCN(CCc3ccccc3)C(CCO)C2)c1 (centres unmarked),-80.4%
3,CCC(=O)N1N=C(c2ccc(NS(C)(=O)=O)cc2)CC1c1ccc(N(C)C)cc1 (centres unmarked),-66.2%
4,CN(CCO)c1ncnc2c1sc1nc(N3CCOCC3)c3c(c12)CCC3,-55.2%
5,Cn1nc(-c2ccccc2)c2nc3ccccc3nc21,-5.31%
6,O=C(Nc1ccccc1Oc1ccccc1)C1CCCC1,6.32%
7,CCOC(=O)C1CCCN(c2nc3ccccc3nc2C(C#N)C(=O)OC(C)C)C1 (centres unmarked),8.39%
8,O=[N+]([O-])c1ccc(-c2ccc(/C=N/c3c(-c4ccco4)nc4ccccn34)o2)cc1,8.33%
9,CN(CC(=O)Nc1ccc(S(=O)(=O)N2CCCC2)cc1)Cc1ccc(Cl)c(Cl)c1,0.187%
10,CCn1c(SCc2ccc(OC)cc2)nnc1-c1ccncc1,-18.9%
11,CCCC(C)C1(CC)C(=O)NC(=O)N=C1N (centres unmarked),-76.5%
12,COc1ccccc1COCC(O)CNCC1(N2CCCCC2)CCCCC1.O=C(O)C(=O)O (centres unmarked),-30.9%
13,COc1ccc(CN(C(=O)c2cccs2)C(C(=O)NC2CCCCC2)c2ccc3ncccc3c2)cc1 (centres unmarked),-47.9%
14,COc1ccc(CNC(=O)c2cccc3c2C(=O)N(Cc2cccnc2)C3)cc1,-38.6%
15,CCOc1ccccc1NC(=O)c1cc(CC(C)C)oc1C,-0.536%
16,COc1ccc(CC(=O)N/N=C/c2cccn2-c2ccc([N+](=O)[O-])cc2)cc1OC,-37.9%
17,COc1ccc(CC(=O)N2CCN=C2SCc2ccc([N+](=O)[O-])cc2)cc1,-52.2%
18,CCOC(=O)CNC(=O)CSc1nnc(-c2ccco2)n1Cc1ccco1,10.4%
19,CCCNC(=O)c1onc(CSc2ccc(Cl)cc2)c1C(=O)NCC1CC1,-8.67%
20,CCC(=O)NCCc1nc2ccccc2[nH]1,1.08%
21,CC1CC(C)CN(S(=O)(=O)c2ccc(Oc3ccc([N+](=O)[O-])cc3)cc2)C1 (centres unmarked),-9.72%
22,CCOc1ccc(CN2CCN(Cc3nc(C(C)C)cs3)CC2CCO)cc1 (centres unmarked),-82.2%

row,Compound,"hERG current change (%, negative = inhibition) at 10uM"
1,O=C(Nc1nccs1)C1CCN(S(=O)(=O)c2ccc(Cl)c(C(F)(F)F)c2)CC1,-0.668%
2,CCOc1ccc(-n2c(-c3ccccc3)c[n+]3c2CCC3)cc1.[Br-],-54%
3,Cc1ccc(-c2noc(-c3ccccc3C(=O)N3CCOCC3)n2)cc1,-12.2%
4,CC(C)N1CCC(N2CCN(Cc3ccc4nonc4c3)CC2CCO)CC1 (centres unmarked),-27.5%
5,Cc1c(C(=O)NCCc2ccccc2)oc2ccccc12,1.98%
6,COc1nc(-c2ccc(Cl)cc2Cl)nc2ccccc12,6.59%
7,CCn1c(SCC(=O)Nc2ccc(NC(=O)c3ccco3)cc2)nnc1-c1cccs1,11.9%
8,CC1(C)CC(=O)c2ccc(OCc3ccc([N+](=O)[O-])cc3)cc2O1,-57.7%
9,Cc1ccc(NC(=O)c2nc[nH]c2C(=O)NCCCCCNC(=O)OC(C)(C)C)cc1,-15.2%
10,COC(=O)C1=NN(C(=O)c2cccc(Cl)c2)C(O)(C(C)(C)C)C1 (centres unmarked),8.11%
11,CS(=O)(=O)c1ccc2nc(NC(=O)CN3CCN(Cc4ccccc4)CC3)sc2c1,-39.8%
12,Cc1ccc(N2CC(C(=O)Nc3ccc(S(=O)(=O)N4CCCC4)cc3)CC2=O)cc1 (centres unmarked),-8.07%
13,COc1ccccc1CNC(=O)C/C(C)=N/NC(=O)COc1ccc(C)cc1Br,-63.9%
14,O=C(c1ccccc1)c1ccc(OCC(O)CN2CCCCC2)cc1 (centres unmarked),-39.9%
15,Cc1ccc(N(C(=O)c2ccc3c(c2)OCO3)C2C=CS(=O)(=O)C2)cc1 (centres unmarked),-29.7%
16,Cc1ccc(F)cc1NC(=O)CN1CCN(c2ccccn2)CC1,-35.2%
17,Cc1nc2cc(F)ccc2n1C1CCN(C(=O)c2ccc(F)cc2F)CC1,-56.4%
18,O=C(c1ccco1)N1CCN(C(=O)c2ccc(COc3ccc4c(c3)CCC4)o2)CC1,-69%
19,O=C(Nc1ccc2c(c1)OCCO2)C1CCN(C(=O)c2ccc([N+](=O)[O-])cc2)CC1,-65.6%
20,Cc1ccccc1CN1CCN(Cc2cc3ccccc3o2)CC1CCO (centres unmarked),-6.94%
21,Cc1ccc(NC(=S)N(CCN2CCOCC2)Cc2cc3cc4c(cc3[nH]c2=O)OCCO4)cc1,-14.3%
22,CCN1CCCC1CNC(=O)C1CCN(Cc2nc(-c3cccc(Br)c3)oc2C)CC1 (centres unmarked),-9.4%

row,Compound,"hERG current change (%, negative = inhibition) at 10uM"
1,Cc1ccc(/C(O)=C/C(=O)C(=O)NNC(=O)C(O)(c2ccccc2)c2ccccc2)cc1,14.5%
2,O=C1C2ON(c3ccccc3)C(c3cccnc3)C2C(=O)N1c1ccc(Cl)c(Cl)c1 (centres unmarked),10.5%
3,Cn1c(SC/C=C/c2ccccc2)nnc1-c1ccco1,-27.1%
4,CC(=O)c1ccc(-n2cc(-c3ccc(C(C)(C)C)cc3)[n+]3c2SCCC3)cc1.[Br-],-30.1%
5,O=c1cc(CSc2ccccc2)nc(-c2ccccc2)[nH]1,6.19%
6,CCn1c(SCc2nc3sc(C(=O)O)c(C)c3c(=O)[nH]2)nc2ccccc21,3.32%
7,CCc1cc(Br)ccc1N1C(=O)C2CC=CCC2C1=O (centres unmarked),5.21%
8,CCOc1cc(Cl)c(S(=O)(=O)NCCCn2ccnc2)cc1Cl,-48.9%
9,O=C1CCN(CCc2ccccc2)CCN1CCO,-4.16%
10,Clc1ccc2noc(-c3ccccc3)c2c1,7.67%
11,O=C(CN1CCN(CC(=O)Nc2ccc(Cl)cc2)CC1)Nc1ccc(F)cc1,-76.9%
12,NC(=O)CCn1c(C(=O)c2ccc(Cl)cc2)c2ccccc2[n+]1[O-],-23.7%
13,Cc1[nH]n(-c2ccccc2)c(=O)c1C=NC1CCCCC1,-10.5%
14,CCOc1ccccc1C1CC(c2ccccc2)Nc2nc(N)nn21.Cl (centres unmarked),-11.9%
15,CCN(CC)c1ccc2c(c1)oc(=O)c1c(Cl)cc(=O)oc12,14.8%
16,COc1ccc(-c2cn(CCN)c(-c3ccncc3)n2)cc1,5.87%
17,Cc1cccc(-c2sc(Nc3ccccc3)n[n+]2-c2ccccc2)c1.[Cl-],-72%
18,CN(C)S(=O)(=O)c1ccc(NC(=O)N2CCN(c3cccc(C(F)(F)F)c3)CC2)cc1,7.83%
19,Cc1cc(N2CCN(c3ccccc3)CC2)nc(-c2ccccc2)n1,-30.9%
20,COc1ccc(CN(C)CC(O)COc2ccc(-c3ccccc3)cc2)cc1OC (centres unmarked),-69.4%
